CF NFkB block – blocks PAF-induced NF-kB reporter in cystic fibrosis cells; KKLEB NF-kB-GFP reporter, GFP fluorescence overnight; inhibition, % at 5 µM; 0.86% of 360,000 active; AID 588850;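 active means at least 50% inhibition at 5 µM, scaled per plate between neutral and stimulator controls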;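 further: PAF is a Pseudomonas aeruginosa culture filtrate used as stimulus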
Peg3 prom inh – inhibitors of Peg3 promoter; HeLa PEG-Prom luciferase reporter, luminescence, overnight; inhibition, % at 20 µM; 1.7% of 360,000 active;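 active means inhibition of at least 50% at 20 µM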
KKLEB tox – counter-screen for CF NF-kB inhibitors: cytotoxicity; KKLEB CF airway cells viability, ATPlite luminescence, overnight; stronger effect = lower value; cells stimulated with P. aeruginosa culture filtrate; AID 602141; 0.36% of 360,000 active; activity change (cytotoxicity), % at 5 µM;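 active means corrected activity change at or below -50% at 5 µM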
HIF-2a inh – blocks HIF-2a reporter activity; 786-0 RCC cells HIF-2a reporter, luciferase luminescence, overnight; inhibition, % at 18.8 µM; 0.72% of 360,000 active; AID 624352;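 active means inhibition of the luminescence signal of 40% or more relative to plate controls, in a single-dose primary screen at 18.75 µM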
CHOP inhibitor – blocks CHOP induction under ER stress; CHO-K1 CHOP-promoter luciferase, tunicamycin-induced, 15-18 h; inhibition, % at 10 µM; 3.8% of 220,000 active; AID 2732;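 active means compounds that reduced the stress-induced luciferase reporter signal by more than about 70% of percent inhibition, limit read from the data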
MITF TRPM1 inh – reduces MITF-dependent TRPM1 promoter luciferase signal. AID 488899. inhibition, % at 12.5 µM. SK-MEL-5 TRPM1 promoter luciferase, 24 h. 0.83% of 330,000 active;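 active means mean inhibition across replicates of 60% or more, whatever share of single replicates reaches that level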
Numbers stand for hits; i = inactive; nt = no result given. In the library only some 4.3% were active in any assay of this set; here they are far more common.

SMILES	CF NFkB block	Peg3 prom inh	KKLEB tox	HIF-2a inh	CHOP inhibitor	MITF TRPM1 inh
Cc1cccc(C)c1NC(=O)CN1CCCC1	i	i	i	i	nt	i
Cc1ccc(C(C(=O)NCc2ccccc2)N(Cc2ccco2)C(=O)c2snc(C(N)=O)c2N)o1 (stereo unspecified)	i	51.7	i	i	nt	i
CCN(CC)CCC(c1cc(OC)c(OC)c(OC)c1)c1c(OC)cc(OC)c2c(C)cc(=O)oc12 (stereo unspecified)	i	i	i	i	i	i
Cc1cc(C)nc(Nc2n[nH]c(-c3ccc(N)cc3)n2)n1	i	i	i	i	i	i
COc1ccc(S(=O)(=O)NCC(c2ccc3c(c2)OCO3)N2CCOCC2)cc1 (stereo unspecified)	i	i	i	i	nt	i
COc1cc2c(=O)n(Cc3ccccc3)c(=O)n(CC(=O)NCc3ccco3)c2cc1OC	i	i	i	i	71	i
Cn1ccsc1=NC(=O)c1ccc(S(C)(=O)=O)c([N+](=O)[O-])c1	i	78	i	i	nt	i
N/C(Cc1ccc(Cl)cc1)=N\OC(=O)c1ccc2ccccc2c1	i	104.9	i	i	i	i
CC(C)[C@H](NC(=O)c1c(F)cccc1F)C(=O)OCC(=O)NNC(=O)c1ccccc1	i	i	i	i	nt	nt
Clc1ccc(Cc2noc(CN3CCN(c4ccccc4)CC3)n2)c(Cl)c1	i	54	i	i	i	i
COC(=O)C1=C(C)NC2=C(C(=O)c3ccccc32)C1c1cccc(OC)c1 (stereo unspecified)	i	i	i	i	i	i
CCN(CC(=O)Nc1c(F)cccc1F)C(=O)c1ccc(N2C(=O)c3ccccc3C2=O)cc1	i	i	i	i	nt	i
Cc1ccc(S(=O)(=O)NCc2c(-c3ccccc3)c3cc(Cl)ccc3[nH]c2=O)cc1	i	i	i	i	103	i
N#Cc1c(C(F)(F)F)cc(-c2ccccc2)nc1SCC(=O)Nc1sc2c(c1C#N)CCC2	i	i	i	i	74	i
CC(=O)Nc1ccc2c(c1)Cc1ccc(Cl)cc1-2	i	i	i	i	nt	i
Cc1ccc(Cn2c(=O)n(-c3ccccc3)c(=O)c3ccc(C(=O)NCc4ccco4)cc32)cc1	i	i	i	i	84	i
Cc1cn([C@H]2C[C@H](O)[C@@H](CNCc3ccc(CN(C)S(C)(=O)=O)o3)O2)c(=O)[nH]c1=O	i	i	i	i	nt	nt
Cc1cc(C(=O)CSc2nnnn2C)c(C)n1CCc1ccc(F)cc1	i	i	i	i	i	i
COc1cccc(-c2cnc(C(O)c3ccc(Cl)c(F)c3)[nH]2)c1 (stereo unspecified)	i	i	i	i	nt	nt
Cc1nn(Cc2ccccc2Cl)c(Cl)c1/C=C/C(=O)OCC(=O)NC(N)=O	i	i	i	i	i	i
CN1CCN(c2nc3ccccc3nc2C(C#N)C(=O)OC2CCCCC2)CC1 (stereo unspecified)	i	i	i	i	72	i
CC(C)C1C(=O)N(Cc2cn(Cc3ccco3)nn2)CCS(=O)(=O)N1Cc1ccc(-c2ccccc2)cc1 (stereo unspecified)	i	i	i	i	nt	nt
N#Cc1ccc(N/N=C/c2cn(-c3ccccc3)nc2-c2ccccc2)c([N+](=O)[O-])c1	i	i	i	i	82.8	i
O=C(c1ccc2nc(Cc3ccccc3F)oc2c1)N1CC[C@H](O)C1	i	i	i	i	nt	i
O=c1cnc2ccccc2n1Cc1ccccc1	i	i	i	i	nt	nt
SMILES	CF NFkB block	Peg3 prom inh	KKLEB tox	HIF-2a inh	CHOP inhibitor	MITF TRPM1 inh
NC(Cc1ccc(C(F)(F)F)cc1)c1csc(NC(=O)Nc2ccccc2)n1 (stereo unspecified)	i	94	i	i	nt	nt
COc1cc(-c2cc3nc(NCCc4ccncc4)ccn3n2)cc(OC)c1OC	i	i	i	i	nt	nt
Cc1ccccc1CN1CCN(S(=O)(=O)c2ccc(F)cc2)CC1	i	i	i	i	88	i
CCOc1ccccc1Nc1nc(-c2sc(NC(=O)c3ccco3)nc2C)cs1	i	60.3	i	i	i	i
O=C(Cn1c(COc2ccccc2)nc2ccccc21)Nc1cccc(Cl)c1	i	i	i	i	78	i
CCOC(=O)C1=C(C)N=c2s/c(=C\c3ccc(O)c([N+](=O)[O-])c3)c(=O)n2C1c1ccccc1OC (stereo unspecified)	i	53	i	i	nt	i
CC(=O)c1ccc(Nc2nc(C(N)COCc3ccccc3)cs2)cc1 (stereo unspecified)	i	i	i	i	nt	nt
COc1cc(-c2cc3nc(NCCOc4ccccc4)ccn3n2)cc(OC)c1OC	i	53	i	i	nt	nt
Cc1nn(Cc2ccccc2)c(C)c1CNC(=O)[C@H](C)N=C1NS(=O)(=O)c2ccccc21	i	i	i	i	nt	i
Cc1nnc(NC(=O)Nc2cccc(Cl)c2)s1	i	i	i	i	i	i
CCOC(=O)[C@]12CCC=C1N(Cc1cccc3ccccc13)C(=O)[C@H](CC(=O)N1CCCC1)C2	nt	nt	nt	i	nt	nt
Oc1ccc(C[C@H]2CNC(=S)N2C[C@H]2CCCN2C[C@H](Cc2ccccc2)N2C[C@H](Cc3ccc(O)cc3)N(CCc3ccccc3)C2=S)cc1	i	76	i	i	nt	nt
CCOC(=O)c1nc(C)nc(Sc2n[nH]c(-c3cc(C(F)(F)F)cc(C(F)(F)F)c3)n2)c1C	i	i	i	i	72	i
O=C(CCN1C(=O)/C(=C\C=C\c2ccccc2)SC1=S)Nc1ccccc1C(=O)O	i	i	i	i	nt	i
O=S(=O)(NCCc1csc(-c2ccc(C(F)(F)F)cc2)n1)c1ccc2c(c1)OCCO2	i	i	i	i	81	nt
COc1ccc(Cc2nnc(N/N=C/c3ccc(O)cc3)[nH]c2=O)cc1OC	i	59.5	i	i	84.3	i
COc1cccc(C(=O)Oc2c(CN3CCOCC3)cc(Cl)c3cccnc23)c1	i	i	i	i	i	67
Oc1ccc(C[C@H]2CNC(=S)N2CC2CCCN2C[C@H](Cc2ccccc2)N2C[C@H](Cc3ccc(O)cc3)N(CC3CCCCC3)C2=S)cc1 (stereo partly specified)	i	97	i	i	nt	nt
O=C(CN1C(=O)NC2(CCCc3ccccc32)C1=O)Nc1cc(F)ccc1F (stereo unspecified)	i	i	i	i	nt	i
Cc1ccc2nc(-c3ccc(NS(=O)(=O)c4ccc(F)c(F)c4)cc3)sc2c1	i	i	i	i	85	i
O=C1CSC(=S)N1c1cccc(O)c1	i	i	i	48	nt	i
N#Cc1ccc(-c2ccc(Cl)cc2)nc1SCC(=O)c1cccc(Cl)c1	i	86	i	i	i	i
CCOC(=O)C1(CCc2ccccc2)CCN(Cc2c(O)cccc2OC)CC1	i	i	i	i	73	i
Cc1cccc(N2CCN(C(=O)c3ccc4nc(-c5ccco5)c(-c5ccco5)nc4c3)CC2C)c1 (stereo unspecified)	i	63	i	i	i	i
O=C(CSc1nnc(-c2ccncc2)n1Cc1ccco1)Nc1ccccc1Cl	i	i	i	i	i	i
